Marburg entry inh: blocks Marburg virus binding to or entry into cells; Marburg virus pseudotyped entry inhibition, cell reporter; Potency, µM (highest dose often 37.8 µM), usual class: inhibitors; actives 1.8% (n = 300,000); AID 540276; calls by dose curve; tested in HEK293 cells
FMDV inh: foot and mouth disease virus antiviral activity. Potency, µM (titrated, usually from 57.9 µM), most hits filed as inhibitors. FMDV antiviral cell-based qHTS. actives 1.2% (n = 410,000); calls by dose curve; tested in HEK293T cells; also: read-out not given here; nearly all actives have a fitted effect of over 45% in size
Lassa entry inh: blocks Lassa virus binding to or entry into cells. Lassa virus pseudotype entry inhibition, cell reporter. Potency, µM (doses to about 37.9 µM), hits mostly inhibitors. actives 1.2% (n = 300,000); calls by dose curve; tested in HEK293 cells; also: nearly all actives have a fitted effect of over 50% in size
HCV inh: inhibitors of hepatitis C virus infection | Huh7.5.1 HCVcc-Cre infection, luciferase reporter, 44 h | Potency, µM (highest dose often 41.8 µM), actives largely listed as inhibitors | actives 3.4% (n = 340,000); active = well fitted inhibition curve with a large enough effect; inconclusive = small, poorly fitted or top-dose-only effect, or another doubt; inactive = no such curve, though single readings can be large or run the other way
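Reporter virus HCVcc-Cre (~0.5 moi) infects cells exposed to compound; seeding density 1,000 cells/well with 4 h settling beforehand. Luminescence, 15 sec read, taken 44 h post-infection following a 15 min RT substrate incubation.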
HCMV antiviral: inhibitors of human cytomegalovirus | activity change, negative = inhibition, % at 57.5 µM | actives 4.5% (n = 410,000) | HFF cells, HCMV-luciferase reporter, 72 h; active compounds read low; in the data active = activity change below about -60%; inconclusive = no clear call, values can overlap the other calls; inactive = above about -39%
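Screen run at 2 compound doses on HFFs infected with reporter HCMV, MOI 1 PFU/cell. Luciferase activity from cell lysates at 72 h post infection gave inhibition relative to buffer-only and Salinomycin wells.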
Large screens that a line does not name were inactive; ! = a repeat was not active. Only some compounds are listed: those with a hit (about 7.9% of all), similar ones and a draw of the others.

COc1ccc(CCN2CCCn3c2nc2c3c(=O)n(CC(C)C)c(=O)n2C)cc1OC	FMDV inh inconclusive, HCV inh 10µM (no result: Marburg entry inh, Lassa entry inh)
C=CC(=O)N1C/C(=C/c2ccc(F)cc2)C(=O)/C(=C\c2ccc(F)cc2)C1	Marburg entry inh inconclusive, FMDV inh 8.9µM, Lassa entry inh 2.5µM, HCV inh inconclusive, HCMV antiviral -100
C=C(Cl)COc1ccc2c(CC)cc(=O)oc2c1	HCV inh 8.9µM (no result: FMDV inh)
Cc1nc2ccccc2c(=O)n1NC(=O)c1c(F)cccc1F	HCMV antiviral -69 (no result: Marburg entry inh, Lassa entry inh)
CC1=Nc2cc(C(=O)NCCc3ccc(Cl)cc3)ccc2Sc2c(C)ccc(C)c21	Marburg entry inh inconclusive, Lassa entry inh inconclusive, HCMV antiviral -87.7 (no result: HCV inh)
C=CCOc1ccc(/C(O)=C2\C(=O)C(=O)N(CCCN3CCOCC3)[C@H]2c2ccc(OC)cc2)cc1	none (no result: FMDV inh, Lassa entry inh, HCV inh, HCMV antiviral)
CCOc1ccc(S(=O)(=O)Nc2ccc(OC)c(Cl)c2)c2cccnc12	none (no result: HCV inh)
Cc1nn(-c2cc(C(F)(F)F)ccc2Cl)c2nc(C(F)(F)F)[nH]c(=O)c12	none
CCC(NC(=O)c1cc(COc2ccc(F)cc2Cl)on1)c1ccncc1 (stereo not drawn)	HCV inh 3.98µM, HCMV antiviral inconclusive (no result: Marburg entry inh, Lassa entry inh)
O=C(NCCc1ccc(F)cc1)Nc1ccccc1Cl	HCMV antiviral -63
Cc1ccc(-n2c(SCC(=O)N3CC(=O)Nc4ccccc43)nc3ccccc3c2=O)cc1C	FMDV inh inconclusive, HCV inh inconclusive, HCMV antiviral -80.0 (no result: Lassa entry inh)
Cc1cccc2nc(CSc3ccccc3N)cn12	Lassa entry inh inconclusive
COc1ccccc1-c1cc2c(Nc3ccc4c(c3)OCCO4)nccc2n1C	HCMV antiviral -70 (no result: Marburg entry inh, FMDV inh, Lassa entry inh, HCV inh)
CCC(C(=O)Nc1ccccc1F)n1nc(C)c2c(C)n(-c3ccccc3)nc2c1=O (stereo not drawn)	HCMV antiviral inconclusive (no result: Marburg entry inh, Lassa entry inh)
CC(C)c1ccc(NC(=O)CN(C)S(=O)(=O)c2ccc3c(c2)n(C)c(=O)c(=O)n3C)cc1	none (no result: HCV inh)
Cc1nn(-c2ccccc2)c(OC(=O)c2ccc(Br)cc2)c1S(=O)(=O)c1ccccc1	none (no result: HCV inh)
COc1ccc(-c2noc(CCC(=O)Nc3cc(OC)ccc3OC)n2)cc1	Marburg entry inh inconclusive, HCV inh inconclusive
NS(=O)(=O)c1ccc(CCNC(=O)CNCCc2ccc(C(F)(F)F)cc2)cc1	FMDV inh inconclusive, HCV inh inconclusive, HCMV antiviral -61 (no result: Marburg entry inh, Lassa entry inh)
O=C(Nc1ccc(N2CCOCC2)cc1)c1cccc2c(Br)cccc12	none
COC(=O)c1ccc(CN2C(=O)[C@]3(OCCC=C[C@@H]3C)c3c(Br)cccc32)cc1	none (no result: FMDV inh, Lassa entry inh, HCV inh, HCMV antiviral)
O=C(CCCn1c(=O)c2cccn2c2cccnc21)Nc1ccccc1Br	none (no result: Marburg entry inh, HCV inh)
COc1ccc(-c2nc(CSCC(=O)NCCc3ccc(C)cc3)c(C)o2)cc1OC	none (no result: HCV inh)
O=C(CN1C(=O)c2cccc3cccc1c23)Nc1ccccc1C(=O)NCc1ccco1	Marburg entry inh inconclusive, Lassa entry inh inconclusive, HCMV antiviral -61.1
CC1(C)CC(N2CCCC2)=CC(=[N+]2CCCCCC2)C1	Marburg entry inh 1.5µM, FMDV inh inconclusive, Lassa entry inh inconclusive, HCV inh inconclusive, HCMV antiviral -98
COc1ccc(CNC(=O)C(C)n2nc(C)c3c(C)n(-c4ccc(C)cc4)nc3c2=O)cc1 (stereo not drawn)	FMDV inh inconclusive, HCV inh inconclusive, HCMV antiviral -68.0
O=C(/C=C/c1cccnc1)c1ccc(F)c(F)c1	Marburg entry inh 7.1µM
O=C(CN1CCN(CCN2C(=O)c3cccc4cccc(c34)C2=O)CC1)c1ccc(F)cc1	HCV inh 14.1µM
O=C(N/N=C/c1cc([N+](=O)[O-])ccc1O)c1ccc2c(c1)OCCO2	Marburg entry inh inconclusive, Lassa entry inh inconclusive, HCV inh inconclusive
Cc1noc(-c2ccc(N3CCC(C)CC3)c([N+](=O)[O-])c2)n1	Marburg entry inh inconclusive (no result: HCV inh)
CC1=Nc2cc(C(=O)NCCc3ccccc3)ccc2Sc2c(C)ccc(C)c21	Marburg entry inh inconclusive, HCMV antiviral -103.1 (no result: HCV inh)
COc1ccc(-c2noc(-c3ccccc3C(=O)Nc3cccnc3)n2)cc1OC	HCV inh 8.91µM (no result: FMDV inh)
CC(NC(=O)CCCOc1ccc(Cl)cc1)c1ccccc1 (stereo not drawn)	none
O=C(C/C=N\OCc1ccc([N+](=O)[O-])cc1)Nc1ccc(Br)cc1	HCMV antiviral -65.5
CCCNC[C@H](O)COc1ccccc1C(=O)CCc1ccccc1	Marburg entry inh 7.08µM (no result: FMDV inh, Lassa entry inh, HCV inh, HCMV antiviral)
COC(=O)c1ccc([C@H]2/C(=C(\O)c3ccc(OC)cc3)C(=O)C(=O)N2Cc2ccco2)cc1	none (no result: FMDV inh, Lassa entry inh, HCV inh, HCMV antiviral)
CCC1CN(C(=O)N2CCC(C(=O)NCc3ccccc3OC)CC2)c2cc(C)ccc2O1 (stereo not drawn)	HCV inh inconclusive (no result: Marburg entry inh, Lassa entry inh)
CCc1cc2c(=O)n(Cc3ccco3)c(SCC(=O)NCC3CCCO3)nc2s1 (stereo not drawn)	Marburg entry inh inconclusive, FMDV inh 25.1µM, Lassa entry inh inconclusive, HCV inh 10µM, HCMV antiviral inconclusive
COc1ccc(C2=NN(C(=O)c3cccs3)C(c3ccccc3OC)C2)cc1OC (stereo not drawn)	Marburg entry inh inconclusive, Lassa entry inh inconclusive, HCV inh 10µM
Cc1cccc(NC(=O)c2onc3c2CCCC3)n1	Marburg entry inh 1.3µM, FMDV inh inconclusive, Lassa entry inh inconclusive
CN=c1nc(-c2ccccc2)n(-c2ccccc2)s1	Marburg entry inh 14.1µM!, Lassa entry inh 23.1µM
Cc1cccc(Cc2c(C)nc3nc(SCc4cccc(F)c4)nn3c2C)c1	none (no result: Marburg entry inh, HCV inh)
COc1ccc(S(=O)(=O)N2CCC(N3CCN(Cc4ccc(F)cc4)C(=O)C3=O)CC2)cc1	none (no result: Marburg entry inh, HCV inh)
CCOc1ccc(CCNS(=O)(=O)c2c(C)nc3sc(C)cn3c2=O)cc1OCC	none (no result: Marburg entry inh, HCV inh)
Cn1c(O)c(/C=C2\N=c3ccccc3=C2CCNC(=S)NC2CC2)c(=O)n(C)c1=O	FMDV inh 12.6µM
Cc1cccc(OCC(=O)Nc2cccc(C(=O)OCc3cc(=O)n4c(C)csc4n3)c2)c1	HCMV antiviral -61 (no result: Marburg entry inh, HCV inh)
O=C(/C=C/c1ccccn1)c1cc(Cl)cc(Cl)c1O	HCV inh 12.6µM (no result: Marburg entry inh, Lassa entry inh)
Cc1ccc(CNC(=O)CCCCn2c(=O)c3ccccc3n(Cc3ccc(Cl)cc3)c2=O)cc1	none (no result: HCV inh)
COC(=O)c1cc(S(=O)(=O)N2CCOCC2)c(Cl)cc1N1CCOCC1	none
COc1ccccc1CNC(=O)CCC1N=C2c3ccccc3N=C(SCC(=O)Nc3ccc(F)cc3)N2C1=O (stereo not drawn)	FMDV inh inconclusive (no result: Marburg entry inh, HCV inh)
COc1cccc(C(=O)N2CCN(CCCc3ccccc3)CC2)c1OC	FMDV inh inconclusive, Lassa entry inh inconclusive, HCV inh 35.5µM, HCMV antiviral inconclusive
CCC1CN(C(=O)Nc2ccccc2F)c2cc(C)ccc2O1 (stereo not drawn)	none (no result: Marburg entry inh, HCV inh)

From PubChem BioAssay
